# About 420 (32%) of roughly 1,300 compounds were called active. Not shown: some 32% with an inconclusive outcome. Some of the results follow. A number with no mark means an inactive call. Calls follow the shape of the dose curve; as a rule, active = well fitted inhibition curve with a large enough effect; inconclusive = small, poorly fitted or top-dose-only effect; inactive = no such curve, though single readings can be large or run the other way.
# Target: C-terminal-binding protein 1 (Homo sapiens) (UniProt Q13363)
# Assay: qHTS for Inhibitors of the Phosphatase Activity of Eya2: Carboxyl-terminal binding protein (CtBP) Counterscreen for Cherry-picked Compounds; also: nearly all actives have a fitted effect of over 65% in size
# Settings: purified protein-protein binding, AlphaScreen, 3 h; series mostly up to 46.1 µM; activity change, negative = inhibition: at the top concentration
# How it was run: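 AlphaScreen using 25 nM GST-E1A with 25 nM CtBP-6xHIS; compounds at 2.5 nM–46 uM final, 2 h at room temperature, then donor/acceptor beads (20 ug/mL) for 1 h in the dark. Signal normalized to E1A peptide inhibitor (maximum inhibition) and DMSO.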
# % is scaled to controls: 0 for no effect and ±100 for the full control effect; potency is read from the fitted curve at half-maximal effect.
Structure (SMILES),Potency,"activity change, negative = inhibition [%]"
CC1=CC(=O)Nc2ncccc2O1,15.1 µM (active),–
COc1cccc(C(=O)C2CCCN(CC3=Cc4cc(OC)ccc4OC3)C2)c1 (configuration not stated),13.5 µM (active),–
Oc1c(C(c2cccs2)N2CCN(c3ccccc3)CC2)sc2ncnn12 (configuration not stated),19 µM (active),–
Cc1ccc(NC(=O)CN2C(=O)S/C(=C\c3cc(Cl)c(OCC(=O)O)c(Cl)c3)C2=O)cc1,15.1 µM (active),–
CC1CCN(C2=C(NS(=O)(=O)c3ccc(Br)cc3)C(=O)c3ccccc3C2=O)CC1,5.36 µM (active),–
COc1ccc(S(=O)(=O)N2CCCCC2)cc1NC(=O)c1[nH]c(C)c(C(C)=O)c1C,–,-26.5
Cn1nnnc1SCC(=O)Nc1ccc2c(c1)OCO2,–,7.08
Cc1cc(NS(=O)(=O)c2ccc(NC(=O)c3cnc(Cl)c(Cl)c3)cc2)nc(C)n1,1.69 µM (active),–
O=C(CCCl)Nc1cccc2cccnc12,8.49 µM (active),–
CCOc1ccccc1O[C@H](c1ccccc1)[C@H]1CNCCO1,–,6.74
O=C(O)c1ccc(-c2ccc(/C=c3/sc4nc5ccccc5n4c3=O)o2)cc1Cl,4.26 µM (active),–
COc1ccc(CC(CC(=O)O)C(=O)Nc2ccc(Cl)c(Cl)c2)cc1 (configuration not stated),–,47.3
COc1ccccc1N1CCN(C(=O)c2ccc(-c3nc4ccccc4s3)o2)CC1,–,-28.7
CN(C)CCCN1c2ccc(O)cc2Sc2ccc(Cl)cc21,12 µM (active),–
O=C(CSc1ncn[nH]1)N1N=C(c2ccc(Cl)cc2)CC1c1ccco1 (configuration not stated),–,-15.7
CN(C)c1ccc(C=C2c3ccccc3-c3ccccc32)cc1,8.49 µM (active),–
CC(=O)Nc1ccc(S(=O)(=O)O)c2cc(S(=O)(=O)O)c(N=Nc3ccc(N=Nc4ccc(S(=O)(=O)O)cc4)c4ccc(S(=O)(=O)O)cc34)c(O)c12,1.69 µM (active),–
Nc1ccc2nc3c(=O)[nH]c(=S)[nH]c3nc2c1,3.79 µM (active),–
CCOc1ccc(Br)cc1S(=O)(=O)NC1CC(C)(C)NC(C)(C)C1,–,4.5
CCOC(=O)Cc1nnc(NC(=O)CSc2nnc3c4ccccc4n(C)c3n2)s1,15.1 µM (active),–
COc1ccc(Oc2nc(-c3ccccn3)ncc2OC)cc1,10.7 µM (active),–

Structure (SMILES),Potency,"activity change, negative = inhibition [%]"
O=C(O)c1ccccc1-c1ccccc1C(=O)Nc1ccc2oc(=O)c3ccccc3c2c1,12 µM (active),–
CC(C)[C@H](NC(=O)c1ccccc1)C(=O)NC1CCCCCCC1,–,12.3
CCCC(=O)Nc1ccc(NC(=S)NC(=O)c2cccs2)cc1,–,-0.882
CC(C)S(=O)(=O)c1cnc(-c2ccccn2)nc1N,13.5 µM (active),–
Cc1c(CC(=O)NCC(=O)O)c(=O)oc2cc3occ(-c4ccccc4)c3cc12,13.5 µM (active),–
Cc1ccc(-c2csc(NC(=O)c3ccccc3F)c2C(=O)O)cc1,9.53 µM (active),–
CC1=C(C(=O)N2CCOCC2)CC(CC(=O)NC(c2ccccc2)c2ccccc2)C(=O)N1Cc1ccc(C(C)(C)C)cc1 (configuration not stated),–,-5.98
CN(C)c1ccc2c(c1)C(=NO)c1ccccc1-2,16.9 µM (active),–
O=C(CSc1ccc2nnc(-c3ccccn3)n2n1)Nc1ccccc1F,7.57 µM (active),–
COc1ccc(-c2cn3c(C)c(C(=O)NCc4ccc5c(c4)OCO5)sc3n2)cc1,–,-1.04
O=C(c1cccc(S(=O)(=O)Nc2ccccc2Cl)c1)N1CCN(c2ccccc2O)CC1,15.1 µM (active),–
NC(N)=Nc1nc2cc([N+](=O)[O-])ccc2o1,–,-12.5
Oc1c(C(c2ccc(Cl)cc2)N2CCCC2)cc(Cl)c2cccnc12 (configuration not stated),4.78 µM (active),–
CC(C(=O)c1ccc(Br)cc1)[n+]1cccc2ccccc21 (configuration not stated),–,58.8
O=S(=O)(Nc1cccc(-c2cn3cccnc3n2)c1)c1ccc(F)cc1,15.1 µM (active),–
Cc1ccc(O)c(C(=O)c2cnc3c(c2)c(-c2ccc(F)cc2)c(C#N)c(=O)n3C)c1,–,50.2
NC(=O)c1c(NC(=O)c2cnccn2)sc2c1CCCC2,0.301 µM (active),–
COc1ccc(Cc2nc3c4c(ncn3n2)Oc2ccc3ccccc3c2C4c2ccc(OC)c(OC)c2)cc1 (configuration not stated),–,-11.2
FC(F)(F)c1ccc(CN2C[C@@H]3C(c4ccc(Cl)nc4)C4(c5cccnc5)CC3(C4)[C@H]2c2ccccc2)cc1 (some centres not stated),–,-13.9
CCN1C(=O)c2cccc3c(S(=O)(=O)N(C(C)=O)c4ccc(OC(C)=O)cc4)ccc1c23,12 µM (active),–
CS(=O)(=O)n1nc(OC(=O)c2cccs2)cc1N,–,-10.9
